ELG1 repair inh = qHTS screen for small molecules that inhibit ELG1-dependent DNA repair in human embryonic kidney (HEK293T) cells expressing luciferase-tagged ELG1 | Potency, µM (highest dose often 46.1 µM), hits mostly inhibitors | actives 2.3% (n = 330,000) | HEK293T ELG1-luciferase reporter, luminescence, 16 h; DNA damage induced by 5-fluorouridine; further: nearly all actives have a fitted effect of over 55% in size
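Reporter activity after DNA damage by 5-fluorouridine is monitored. Compound-treated cells incubate 16 hr at 37 °C, then ONE-Glo is added for 30 min before luminescence reading.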
12-LOX inh = Primary qHTS assay for inhibitors of human arachidonate 12S-lipoxygenase (ALOX12): Round 2; actives 1.1% (n = 580,000); Potency, µM (top dose mostly 108 µM), actives largely listed as inhibitors; purified 12hLO, xylenol orange hydroperoxide absorbance; AID 1671190, 2021; Polyunsaturated fatty acid lipoxygenase ALOX12 (Homo sapiens), P18054
Target sequence (P18054 whole entry, looked up): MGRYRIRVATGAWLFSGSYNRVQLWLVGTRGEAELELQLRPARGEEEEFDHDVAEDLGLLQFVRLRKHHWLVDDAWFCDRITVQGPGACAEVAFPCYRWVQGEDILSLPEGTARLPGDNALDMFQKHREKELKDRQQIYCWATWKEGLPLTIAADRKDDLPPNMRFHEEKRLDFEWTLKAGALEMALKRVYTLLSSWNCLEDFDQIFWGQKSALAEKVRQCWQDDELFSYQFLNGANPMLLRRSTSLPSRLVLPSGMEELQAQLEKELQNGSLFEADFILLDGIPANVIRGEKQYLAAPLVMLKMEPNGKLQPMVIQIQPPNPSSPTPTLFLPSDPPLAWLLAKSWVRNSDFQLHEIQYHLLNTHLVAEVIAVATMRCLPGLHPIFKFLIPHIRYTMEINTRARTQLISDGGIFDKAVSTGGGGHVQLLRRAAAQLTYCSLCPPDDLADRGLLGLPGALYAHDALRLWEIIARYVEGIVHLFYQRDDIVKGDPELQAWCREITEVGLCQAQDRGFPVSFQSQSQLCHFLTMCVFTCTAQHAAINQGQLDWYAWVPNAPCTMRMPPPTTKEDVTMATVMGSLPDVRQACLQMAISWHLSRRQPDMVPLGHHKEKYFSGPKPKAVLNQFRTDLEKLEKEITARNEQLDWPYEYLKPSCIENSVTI
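Purified human 12hLO at 150 nM in 25 mM Hepes, 0.01% Triton X-100, pH 7.0, preincubated 15 min at room temperature with compound. Reaction started with 40 uM arachidonic acid, 30 min at room temperature. Hydroperoxide measured by Fe-xylenol orange, 573/405 nm absorbance ratio.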
DT40 TDP1 CPT = qHTS for Inhibitors of human tyrosyl-DNA phosphodiesterase 1 (TDP1): qHTS in cells in presence of CPT; chicken DT40 Tdp1-/-;hTDP1 cells + 20 nM CPT, ATP luminescence, 48 h; Potency, µM (series often up to 46.2 µM), actives largely listed as inhibitors; actives 12% (n = 420,000); AID 686979, 2013; further: nearly all actives have a fitted effect of over 55% in size
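Chicken DT40 Tdp1-/- cells stably complemented with human TDP1 were seeded at 400 cells/well in medium containing 20 nM camptothecin, exposed to pin-transferred compounds, and grown at 37 °C for at least 48 hr. Viability was read as ATP luminescence.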
RORgamma inh = qHTS for inhibitors of ROR gamma transcriptional activity; Drosophila S2 Gal4-RORgamma UAS-luciferase reporter, 20 h; AID 2551, 2010; actives 5.4% (n = 310,000); Nuclear receptor ROR-gamma (Mus musculus), P51450; Potency, µM (highest dose often 53.6 µM), most hits filed as inhibitors; further: nearly all actives have a fitted effect of over 60% in size
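Drosophila S2 cells stably expressing Gal4-DBD/mouse RORγ fusion under metallothionein promoter plus UAS-luciferase; compound 1 h, then 700 uM CuSO4 induction for 20 h at ambient temperature; inhibition read as reduced luminescence.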
VP16 counter = VP16 counterscreen qHTS for inhibitors of ROR gamma transcriptional activity; Potency, µM (top dose mostly 53.6 µM), hits mostly inhibitors; AID 2546, 2010; actives 3.5% (n = 310,000); Drosophila S2 Gal4-VP16 UAS-luciferase, luminescence, 20 h;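 further: Gal4-VP16 expression switched on by copper sulfate through the metallothionein promoter; nearly all actives have a fitted effect of over 50% in size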
DT40 TDP1 no CPT = qHTS for Inhibitors of human tyrosyl-DNA phosphodiesterase 1 (TDP1): qHTS in cells in absence of CPT; DT40 Tdp1-/- hTDP1 cells, no CPT, ATP luminescence, 48 h; Potency, µM (top dose mostly 46.2 µM), usual class: inhibitors; actives 15% (n = 420,000); AID 686978, 2013; further: nearly all actives have a fitted effect of over 55% in size
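Luminescent ATP content (CellTiter-Glo) served as the growth readout. Knockout chicken DT40 cells expressing human TDP1 were exposed to compounds without camptothecin for a minimum 48 hr at 37 °C.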
Large screens that a line does not name were inactive. Hits are enriched below; roughly 15% of the tested compounds scored in any of these assays. The call rests on the fitted dose curve; in most records, active means well fitted curve in the direction sought with a large enough effect; inconclusive means small, poorly fitted or top-dose-only effect, or another doubt; inactive means no such curve, though single readings can be large; an effect the other way counts as inactive or inconclusive.

O=c1[nH]c2cc3c(cc2cc1C(c1nnnn1C1CCCC1)N1CCCc2ccccc21)OCCO3 (centres undefined)	none
Fc1cccc2sc(Nc3nnc(-c4ccco4)o3)nc12	ELG1 repair inh inconclusive, DT40 TDP1 CPT inconclusive, RORgamma inh 0.126µM, DT40 TDP1 no CPT 23.1µM
Cc1nc(-c2coc3cc(OCC(=O)O)ccc3c2=O)cs1	DT40 TDP1 CPT inconclusive, RORgamma inh 7.1µM, VP16 counter 6.3µM, DT40 TDP1 no CPT inconclusive
COc1cccc(-c2ccc3ncnc(NCc4ccc5c(c4)OCO5)c3c2)c1	ELG1 repair inh 8.2µM (no result: DT40 TDP1 CPT, RORgamma inh, VP16 counter, DT40 TDP1 no CPT)
COc1cc2cc(C(c3nnnn3C(C)(C)C)N3CCc4ccccc43)c(=O)[nH]c2cc1OC (centres undefined)	DT40 TDP1 no CPT 21µM
Cc1noc2c(N(C)C)cc(-c3ccc(F)cc3)nc12	none (no result: ELG1 repair inh, DT40 TDP1 CPT, RORgamma inh, VP16 counter, DT40 TDP1 no CPT)
Cc1cc(C)c2cc(CN(Cc3ccco3)C(=O)NCc3ccccc3)c(=O)[nH]c2c1	ELG1 repair inh 8.2µM, 12-LOX inh inconclusive, VP16 counter inconclusive
CCc1cccc(CC)c1NC(=O)CO/N=C/c1ccccc1O	none (no result: ELG1 repair inh, DT40 TDP1 CPT, RORgamma inh, VP16 counter, DT40 TDP1 no CPT)
CCOc1ccccc1NC(=O)CSc1ncc(S(=O)(=O)c2ccc(C)c(C)c2)c(N)n1	DT40 TDP1 CPT inconclusive, DT40 TDP1 no CPT 23.1µM (no result: ELG1 repair inh, RORgamma inh, VP16 counter)
CCc1ccc(-c2nc(CCl)cs2)cc1	ELG1 repair inh inconclusive, DT40 TDP1 CPT 12µM, RORgamma inh inconclusive, DT40 TDP1 no CPT inconclusive
Nc1ncccc1CN1CC[C@@H]2OCC(=O)N(Cc3ccccc3)[C@H]2CC1	none (no result: ELG1 repair inh, DT40 TDP1 CPT, RORgamma inh, VP16 counter, DT40 TDP1 no CPT)
c1csc(CN2Cc3[nH]cnc3C[C@H]2c2nc(-c3ccc4c(c3)OCO4)no2)c1	none (no result: ELG1 repair inh, DT40 TDP1 CPT, RORgamma inh, VP16 counter, DT40 TDP1 no CPT)
COc1cc(CNc2ccccc2Oc2cc(=O)n(C)c(=O)n2C)cc(OC)c1OC	ELG1 repair inh inconclusive, DT40 TDP1 CPT inconclusive, DT40 TDP1 no CPT inconclusive
CCOC(=O)Cc1cc(=O)n2[nH]c(C)c(-c3ccc(OC)cc3)c2n1	DT40 TDP1 CPT inconclusive, DT40 TDP1 no CPT inconclusive (no result: VP16 counter)
CCc1ccc(NC(=O)CNC(=O)c2ccc(OC)cc2)cc1	none (no result: ELG1 repair inh, DT40 TDP1 CPT, RORgamma inh, VP16 counter, DT40 TDP1 no CPT)
CN(C)c1ncnc2ccc(-c3ccc4c(c3)OCO4)cc12	DT40 TDP1 CPT inconclusive, DT40 TDP1 no CPT 23.1µM (no result: ELG1 repair inh)
Cc1cc(C)c(C(=O)COC(=O)/C=C/c2cccs2)cc1C	none (no result: ELG1 repair inh, DT40 TDP1 CPT, RORgamma inh, VP16 counter, DT40 TDP1 no CPT)
O=S(=O)(c1cccc(F)c1)N1CCN(c2ncnc3scc(-c4ccc(F)cc4)c23)CC1	ELG1 repair inh inconclusive, DT40 TDP1 CPT 15µM, DT40 TDP1 no CPT 12µM (no result: RORgamma inh, VP16 counter)
N#Cc1ccc(NC(=O)NCc2ccccn2)cc1	none (no result: ELG1 repair inh, DT40 TDP1 CPT, RORgamma inh, VP16 counter, DT40 TDP1 no CPT)
CC1CC(=O)Nc2cc(S(=O)(=O)N3CCN(c4ccccc4F)CC3)ccc2S1 (centres undefined)	none (no result: ELG1 repair inh, DT40 TDP1 CPT, RORgamma inh, VP16 counter, DT40 TDP1 no CPT)
CSc1ccc(C2CC(=O)N(c3cccc(C(F)(F)F)c3)C3=C2C(=O)OC3)cc1 (centres undefined)	none (no result: ELG1 repair inh, DT40 TDP1 CPT, RORgamma inh, VP16 counter, DT40 TDP1 no CPT)
Cc1ccc(S(=O)(=O)N2CCN(C(=O)c3ccc(S(=O)(=O)N4CCCC4)cc3)CC2)cc1	ELG1 repair inh inconclusive
COc1ccc(NCc2nnc(SCC(=O)NCc3ccccc3)n2-c2ccccc2OC)cc1	none
O=C(Cn1ncc2c3ccccc3n(Cc3cccc(Cl)c3)c2c1=O)NC1CCCCCC1	12-LOX inh inconclusive, DT40 TDP1 CPT 8.2µM, DT40 TDP1 no CPT 6.5µM (no result: ELG1 repair inh, RORgamma inh, VP16 counter)
COc1ccc(C2NC(c3ccc(OC)cc3)C(c3ccccc3)C(=O)C2c2ccccc2)cc1 (centres undefined)	DT40 TDP1 no CPT 21µM
O=C(O)CSc1ccc(Br)cc1	none (no result: ELG1 repair inh, DT40 TDP1 CPT, RORgamma inh, VP16 counter, DT40 TDP1 no CPT)
O=C(c1ccc(CSc2nc3ccncc3n2Cc2cccc(F)c2)cc1)N1CCCCCC1	DT40 TDP1 CPT inconclusive, DT40 TDP1 no CPT 16µM (no result: ELG1 repair inh, RORgamma inh, VP16 counter)

Screening results: PubChem BioAssay, National Center for Advancing Translational Sciences (NCATS)
